Data taken from PubChem BioAssay (NCI).
This is part of a sample that, as a whole, favours compounds with a hit. Of some 83,000 tested, about 20% had one in any assay.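 Negative percent growth values reflect cell death: -40 means 40% of the cells present at the start died, and -100 means all died.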 Unmarked numbers belong to inactive results. Active and inactive are the calls of the source. Rule for the calls: active = growth percent below 10; inactive = the rest.

Tests used:
Assay in all cases: NCI-60 one-dose screen, 48 h (100 = growth as untreated, 0 = no growth, -100 = all killed)
Conditions in all cases: 10 µM unless noted
[1] = test system: HCT-15 colon
[2] = test system: HT29 colon
[3] = test system: SNB-75 CNS
[4] = test system: SNB-19 CNS
[5] = test system: U251 CNS
[6] = test system: PC-3 prostate
[7] = test system: SK-MEL-5 melanoma
[8] = test system: UACC-62 melanoma
[9] = test system: LOX IMVI melanoma
[10] = test system: SK-MEL-28 melanoma
[11] = test system: SK-MEL-2 melanoma
[12] = test system: EKVX NSCLC
[13] = test system: SN12C renal
[14] = test system: UO-31 renal
[15] = test system: TK-10 renal
[16] = test system: ACHN renal
[17] = test system: CAKI-1 renal
[18] = test system: A498 renal
[19] = test system: CCRF-CEM leukemia
[20] = test system: MOLT-4 leukemia

## COc1ccc(C(O)c2cc3c(N)c(C(=O)Nc4ccc(Cl)cc4)sc3nc2C)cc1 (stereo not given)
[1]
  growth: 12.3%
[2]
  growth: -6.54% (active)
[3]
  growth: -22.5% (active)
[4]
  growth: 37.2%
[5]
  growth: 20.2%
[6]
  growth: 21.4%
[7]
  growth: 15.4%
[8]
  growth: 17.3%
[9]
  growth: 29.2%
[10]
  growth: 59.6%
[11]
  growth: 37.1%
[12]
  growth: 37%
[13]
  growth: 34.6%
[14]
  growth: 37%
[15]
  growth: 42.4%
[16]
  growth: 35.6%
[17]
  growth: 25.2%
[18]
  growth: -5.66% (active)
[19]
  growth: 8.15% (active)
[20]
  growth: 15.5%

## CCOC(=O)c1c(SC)nn(-c2cc(=O)[nH]c3ccc(Br)cc23)c1N
[1]
  growth: 106%
[2]
  growth: 107%
[3]
  growth: 94%
[4]
  growth: 101%
[5]
  growth: 94.1%
[6]
  growth: 94.2%
[7]
  growth: 101%
[8]
  growth: 102%
[9]
  growth: 90.1%
[10]
  growth: 117%
[11]
  growth: 99%
[12]
  growth: 88.2%
[13]
  growth: 108%
[14]
  growth: 81%
[15]
  growth: 110%
[16]
  growth: 98.3%
[17]
  growth: 87.2%
[18]
  growth: 110%
[19]
  growth: 111%
[20]
  growth: 111%

## COc1cc(Nc2cc(O)c3c(=O)cc(-c4ccccc4)oc3c2)cc(OC)c1
[1]
  growth: 25%
[2]
  growth: 3.58% (active)
[3]
  growth: -9.05% (active)
[4]
  growth: 43.1%
[5]
  growth: 22.8%
[6]
  growth: 27.8%
[7]
  growth: 28.6%
[8]
  growth: 42.5%
[9]
  growth: 41.7%
[10]
  growth: 68.5%
[11]
  growth: 13.2%
[12]
  growth: 38.2%
[13]
  growth: 44.3%
[14]
  growth: 40.3%
[15]
  growth: 44%
[16]
  growth: 48.3%
[17]
  growth: 47.2%
[18]
  growth: -4.73% (active)
[19]
  growth: 10.8%
[20]
  growth: 24.6%

## Cn1c(COC(=O)N2CCCCC2)nc2c(N3CCOCC3)nc(-c3ccccc3)nc21
[1]
  growth: -43% (active)
[2]
  growth: -33.4% (active)
[3]
  growth: -85.4% (active)
[4]
  growth: 17.7%
[5]
  growth: -70.9% (active)
[6]
  growth: -57.5% (active)
[7]
  growth: -95.6% (active)
[8]
  growth: -92.7% (active)
[9]
  growth: -90.4% (active)
[10]
  growth: -96.8% (active)
[11]
  growth: -79.6% (active)
[12]
  growth: -59.4% (active)
[13]
  growth: -86.1% (active)
[14]
  growth: -99.3% (active)
[15]
  growth: -86.2% (active)
[16]
  growth: -100% (active)
[17]
  growth: -88% (active)
[18]
  growth: -21.7% (active)
[19]
  growth: -6.4% (active)
[20]
  growth: -5.2% (active)

## O=c1nc2n(nc1/C=C/c1ccco1)CC(c1ccc(Cl)cc1)=NN2
[1]
  growth: 135%
[2]
  growth: 109%
[3]
  growth: 91.6%
[4]
  growth: 96.5%
[5]
  growth: 115%
[6]
  growth: 97.6%
[7]
  growth: 99.9%
[8]
  growth: 97.6%
[9]
  growth: 113%
[10]
  growth: 120%
[11]
  growth: 30.3%
[12]
  growth: 72.1%
[13]
  growth: 136%
[14]
  growth: 64%
[15]
  growth: 104%
[16]
  growth: 122%
[17]
  growth: 94%
[18]
  growth: 107%
[19]
  growth: 98%
[20]
  growth: 84.2%

## COc1ccccc1N1CCN(C(=O)c2ccc3nc(NC(=O)c4ccc(NCCc5ccccc5)c([N+](=O)[O-])c4)sc3c2)CC1
[1]
  growth: 81.5%
[2]
  growth: 83.4%
[3]
  growth: 91.4%
[4]
  growth: 95.2%
[5]
  growth: 86.4%
[6]
  growth: 77.9%
[7]
  growth: 84.4%
[8]
  growth: 71.8%
[9]
  growth: 81.6%
[10]
  growth: 91.5%
[11]
  growth: 93.4%
[12]
  growth: 89%
[13]
  growth: 77.2%
[14]
  growth: 60.1%
[15]
  growth: 110%
[16]
  growth: 90.6%
[17]
  growth: 73.4%
[18]
  growth: 79.6%
[19]
  growth: 77.6%
[20]
  growth: 95.4%

## CC(=O)OCC(=O)[C@@]1(O)CC[C@H]2[C@@H]3CC(=C(Br)Br)C4=CC(=O)CC[C@]4(C)[C@H]3C(=O)C[C@@]21C
[1]
  growth: 94.4%
[2]
  growth: 92.1%
[3]
  growth: 81.2%
[4]
  growth: 92.6%
[5]
  growth: 82.9%
[6]
  growth: 76.1%
[7]
  growth: 95.2%
[8]
  growth: 82.5%
[9]
  growth: 97.3%
[10]
  growth: 102%
[11]
  growth: 78.7%
[12]
  growth: 90.1%
[13]
  growth: 93.6%
[14]
  growth: 68.3%
[15]
  growth: 91.2%
[16]
  growth: 94.1%
[17]
  growth: 81.7%
[18]
  growth: 79.5%
[19]
  growth: 83.3%
[20]
  growth: 93.1%

## CC1(C)CN(c2cnc(C(=O)Nc3cc(F)cc4cccnc34)cn2)CCN1
[1]
  growth: 59.3%
[2]
  growth: 47.1%
[3]
  growth: 72.9%
[4]
  growth: 93.1%
[5]
  growth: 89.5%
[6]
  growth: 44.8%
[7]
  growth: 89.3%
[8]
  growth: 106%
[9]
  growth: 69.7%
[10]
  growth: 80.2%
[11]
  growth: 99.8%
[12]
  growth: 73%
[13]
  growth: 72.1%
[14]
  growth: 40.9%
[15]
  growth: 79.3%
[16]
  growth: 31.3%
[17]
  growth: 62.4%
[18]
  growth: 74.3%
[19]
  growth: 44.5%
[20]
  growth: 38.5%
